Data as given in PubChem BioAssay (Tox21).
Results filed as inconclusive are left out. The source made the active and inactive calls. Unless noted, calls follow the shape of the dose curve; as a rule, active = well fitted curve in the direction sought with a large enough effect in the repeat runs; inconclusive = weak or mixed curves; inactive = no such curve, though single readings can be large; an effect the other way counts as inactive or inconclusive.

Assays:
[1] = biological target: Thyrotropin receptor (Homo sapiens) (UniProt P16473); assay: qHTS assay to identify small molecule agonists of the thyroid stimulating hormone receptor (TSHR) signaling pathway (AID 1224843; calls by dose curve; also: nearly all actives have a fitted effect of over 45% in size)
Sequence of Thyrotropin receptor (Homo sapiens) (P16473 whole entry, looked up): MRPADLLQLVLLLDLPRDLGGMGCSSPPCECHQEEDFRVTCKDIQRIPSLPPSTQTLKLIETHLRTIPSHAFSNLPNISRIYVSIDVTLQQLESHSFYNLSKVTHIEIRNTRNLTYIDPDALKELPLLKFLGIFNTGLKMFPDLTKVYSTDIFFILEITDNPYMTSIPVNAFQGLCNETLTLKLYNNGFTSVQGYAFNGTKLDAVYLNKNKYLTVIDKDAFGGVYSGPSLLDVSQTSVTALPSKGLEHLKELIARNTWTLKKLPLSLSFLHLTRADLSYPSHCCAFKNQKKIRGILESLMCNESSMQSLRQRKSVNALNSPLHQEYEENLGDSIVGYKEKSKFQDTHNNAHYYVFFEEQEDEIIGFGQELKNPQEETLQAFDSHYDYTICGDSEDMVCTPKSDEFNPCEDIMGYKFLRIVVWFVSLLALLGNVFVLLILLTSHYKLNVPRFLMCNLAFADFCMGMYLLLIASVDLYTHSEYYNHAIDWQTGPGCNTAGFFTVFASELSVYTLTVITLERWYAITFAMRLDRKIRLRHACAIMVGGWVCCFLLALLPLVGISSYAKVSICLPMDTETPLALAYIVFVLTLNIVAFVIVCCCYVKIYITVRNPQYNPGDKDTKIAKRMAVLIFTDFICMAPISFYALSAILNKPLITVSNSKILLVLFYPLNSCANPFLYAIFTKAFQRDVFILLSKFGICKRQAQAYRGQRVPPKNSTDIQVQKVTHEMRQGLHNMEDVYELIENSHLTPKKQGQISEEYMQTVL
Outline: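 Compounds are titrated over 15 concentrations, in triplicate, onto TSHR-HEK293 cells seeded at 800/well. Plates sit 30 min at room temperature before cAMP-d2 and anti-cAMP cryptate are added; signal is read after a further hour.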

[2] = qHTS assay to identify small molecule agonists of the hypoxia (HIF-1) signaling pathway - cell viability counter screen (AID 1224844; calls by dose curve; also: nearly all actives have a fitted effect of over 50% in size)
Outline: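 Cytotoxicity was measured in parallel with the HRE-driven beta-lactamase readout: after 17 hrs of compound exposure at 37C, HRE-bla ME-180 cells received CellTiter-Glo and luminescence was recorded 30 min later.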

[3] = qHTS assay to identify small molecule agonists of the hypoxia (HIF-1) signaling pathway (AID 1224846; active = well fitted activation curve with a large enough effect in the signal ratio in the repeat runs, not every such curve was filed as active; the % refers to the signal ratio)
Outline: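 Compounds from the Tox21 10K library, dissolved in DMSO, are tested for induction of a hypoxia response element–controlled beta-lactamase reporter in ME-180 cells. Exposure lasts 17 hrs at 37C after a 5 hr settling period, followed by CCF4-AM FRET substrate.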

[4] = qHTS assay to identify small molecule agonists of H2AX - cell viability counter screen (AID 1224847; calls by dose curve; also: top concentration of the series differs between compounds; nearly all actives have a fitted effect of over 30% in size)
Outline: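 Read-out: CellTiter-Glo luminescence, 30 min RT. Cells: wild-type CHO-K1, 1000/well, 10% FBS, plated overnight at 37C. Treatment: 15 concentrations, 3 hr, 37C, 0.76% DMSO.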

[5] = qHTS RealTime-Glo MT Cell Viability Assay in HepG2 cells - 24 hour (AID 1224867); also: nearly all actives have a fitted effect of over 50% in size
Outline: (§1)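 Cells + NanoLuc/prosubstrate dispensed (600 cells/well) → 5 h at 37 C/5% CO2 → compounds in DMSO transferred → 40 h incubation at 37 C, luminescence read at 0, 8, 16, 24, 32, 40 h.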

[6] = qHTS RealTime-Glo MT Cell Viability Assay in HEK293 cells - 32 hour (AID 1224868); also: top concentration of the series differs between compounds; nearly all actives have a fitted effect of over 50% in size
Outline: (§2)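 Tox21 10K qHTS, HEK293, 600 cells/well, RealTime-Glo reagent co-dispensed with cells; 5 h preincubation, compound by pintool, 37 C, luminescence at 0–40 h.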

[7] = A CellTox Green Cytotoxicity Assay to monitor cytotoxicity in HEK293 cells - 0 hour (AID 1224869); also: nearly all actives have a fitted effect of over 50% in size
Outline: (§3)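 Cells (HEK293, 600/well) and dye reagent are dispensed together. After 5 h at 37 C, 23 nL compound is pinned in. Plates stay at 37 C for 40 h with fluorescence read at 0h, 8h, 16h, 24h, 32h and 40h.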

[8] = A CellTox Green Cytotoxicity Assay to monitor cytotoxicity in HEK293 cells - 40 hour (AID 1224871); also: nearly all actives have a fitted effect of over 45% in size
Outline: as §3

[9] = qHTS RealTime-Glo MT Cell Viability Assay in HEK293 cells - 16 hour (AID 1224872)
Outline: as §2

[10] = qHTS RealTime-Glo MT Cell Viability Assay in HepG2 cells - 8 hour (AID 1224873); also: nearly all actives have a fitted effect of over 55% in size
Outline: (§4)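 HepG2 cells mixed with RealTime-Glo MT reagents (NanoLuc plus cell-permeant prosubstrate) were seeded at 600 cells/well, incubated 5 h at 37 C/5% CO2, then pinned with compounds in DMSO; nonlytic luminescence tracked viability during 40 h treatment.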

[11] = qHTS RealTime-Glo MT Cell Viability Assay in HEK293 cells - 40 hour (AID 1224874); details: RealTime-Glo luminescence; max response: stronger effect = lower value; also: nearly all actives have a fitted effect of over 50% in size
Outline: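 Real-time viability in HEK293: signal arises when living cells convert a prosubstrate for NanoLuc in the medium, so luminescence tracks viable cell number. Compound (23 nL, DMSO) added 5 h post-seeding; kinetic reads at 0–40 h, 37 C.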

[12] = A CellTox Green Cytotoxicity Assay to monitor cytotoxicity in HEK293 cells - 24 hour (AID 1224875); also: nearly all actives have a fitted effect of over 45% in size
Outline: as §3

[13] = A CellTox Green Cytotoxicity Assay to monitor cytotoxicity in HepG2 cells - 16 hour (AID 1224876); also: nearly all actives have a fitted effect of over 45% in size
Outline: (§5)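 Cells and non-lytic dye reagent are dispensed together (600 HepG2 cells/well) and incubated 5 h before DMSO compound transfer. Kinetic fluorescence is then recorded in the same wells during 40 h at 37 C.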

[14] = qHTS RealTime-Glo MT Cell Viability Assay in HepG2 cells - 32 hour (AID 1224877); also: nearly all actives have a fitted effect of over 55% in size
Outline: as §1

[15] = A CellTox Green Cytotoxicity Assay to monitor cytotoxicity in HepG2 cells - 24 hour (AID 1224878); also: nearly all actives have a fitted effect of over 45% in size
Outline: as §5

[16] = A CellTox Green Cytotoxicity Assay to monitor cytotoxicity in HepG2 cells - 40 hour (AID 1224879); also: nearly all actives have a fitted effect of over 40% in size
Outline: as §5

[17] = qHTS RealTime-Glo MT Cell Viability Assay in HepG2 cells - 40 hour (AID 1224870); also: nearly all actives have a fitted effect of over 50% in size
Outline: as §4

[18] = qHTS assay to identify small molecule agonists of H2AX (AID 1224845; active = well fitted activation curve with a large enough effect in the signal ratio in the repeat runs, not every such curve was filed as active; the % refers to the signal ratio)
Outline: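 Wild-type CHO-K1 cells plated overnight, then exposed 3 hr at 37C to compounds at 15 concentrations (0.76% DMSO). Lysed, then HTRF anti-pH2AX(S139)-cryptate/anti-H2AX-d2 detection after 24 hr at room temperature; emissions 665 and 620 nm.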

[19] = qHTS assay to identify small molecule antagonists of the estrogen related receptor (ERR) signaling pathway from Tox21 library (AID 1224848); also: nearly all actives have a fitted effect of over 50% in size
Outline: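 First, 2,000 ERR cells per well were plated and held 6 h at 37 C/5% CO2. Next, compounds in DMSO were pinned in and left 18 h at 37 C. Finally, ONE-Glo was added and luminescence read after 30 min at room temperature.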

[20] = qHTS assay to identify small molecule agonists of the estrogen related receptor (ERR) signaling pathway from Tox21 library (AID 1224849; calls by dose curve; also: nearly all actives have a fitted effect of over 15% in size); details: ERR reporter cell line, ONE-Glo luciferase, 18 h; at 92.4 µM (top of the series) unless noted
Outline: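 Cells carrying the ERR reporter were plated and allowed to settle for 6 h, exposed to library compounds for 18 h at 37 C, then lysed with ONE-Glo and luminescence measured.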
% is scaled to controls: 0 for no effect and ±100 for the full control effect.

CCCCCCCCCCCCCCCC(=O)OCC
inactive: Potency [1] | Potency [2] | outcome [3] | Potency [4] | Potency [5] | Potency [6] | Potency [7] | Potency [8] | Potency [9] | Potency [10] | max response [11] 0.513% | Potency [12] | Potency [13] | Potency [14] | Potency [15] | Potency [16]

Nc1ccn([C@H]2CS[C@@H](CO)O2)c(=O)n1
inactive: Potency [1] | Potency [2] | outcome [3] | Potency [4] | Potency [5] | Potency [6] | Potency [7] | Potency [17] | Potency [9] | Potency [10] | max response [11] -7.77% | Potency [12] | Potency [13] | Potency [14] | Potency [15] | Potency [16]

CC1=CC[C@@H]2C[C@H]1C2(C)C
inactive: activation [1] 21.3% [at 19 µM] | activity change, negative = cytotoxicity [2] 7.49% [at 15.8 µM] | activation (H2AX phosphorylation) [18] 1.37% [at 31.6 µM] | activity change, negative = cytotoxicity [4] 0.589% [at 31.6 µM] | cytotoxicity [7] 0.458% [at 15.8 µM] | activity change, negative = cytotoxic [17] 1.07% [at 15.8 µM] | cytotoxicity increase [8] 2.52% [at 15.8 µM] | activity change, negative = cytotoxicity [9] 8.54% [at 15.8 µM] | viability change, negative = cytotoxic [10] 0.867% [at 15.8 µM] | max response [11] 1.39% | activity change [12] 2.23% [at 15.8 µM, stronger effect = higher value] | cytotoxicity increase [13] -4.53% [at 15.8 µM] | activity change, negative = cytotoxic [14] 2.7% [at 15.8 µM] | cytotoxicity [15] -4.03% [at 15.8 µM] | cytotoxicity increase [16] -3.58% [at 15.8 µM]

CCN(CC)CCNC(=O)c1cc(Cl)c(N)cc1OC
inactive: Potency [1] | Potency [2] | Potency [18] | Potency [4] | Potency [5] | Potency [6] | Potency [7] | Potency [17] | Potency [8] | Potency [9] | Potency [10] | max response [11] -5.88% | Potency [12] | Potency [13] | Potency [14] | Potency [15] | Potency [16]

Cc1cccc(C)c1NC(=O)c1cc(S(N)(=O)=O)c(Cl)cc1O
inactive: Potency [1] | Potency [2] | outcome [3] | Potency [4] | Potency [5] | Potency [6] | Potency [7] | Potency [8] | Potency [9] | Potency [10] | max response [11] 1.94% | Potency [12] | Potency [13] | Potency [14] | Potency [15] | Potency [16]

CC(=O)Oc1cccc(O)c1
inactive: Potency [1] | Potency [2] | outcome [3] | Potency [4] | Potency [19] | activity change, positive = activation [20] 5.58% [at 42.5 µM] | Potency [5] | Potency [6] | Potency [7] | Potency [17] | Potency [8] | Potency [9] | Potency [10] | max response [11] -0.489% | Potency [12] | Potency [13] | Potency [14] | Potency [15] | Potency [16]

COC1CCC=CO1 (stereo not given)
inactive: Potency [1] | Potency [2] | outcome [3] | Potency [4] | Potency [19] | Potency [5] | Potency [6] | Potency [7] | Potency [17] | Potency [9] | Potency [10] | max response [11] 9.69% | Potency [12] | Potency [13] | Potency [14] | Potency [15] | Potency [16]

CC(C)(O)c1coc(S(=O)(=O)NC(=O)Nc2c3c(cc4c2CCC4)CCC3)c1
inactive: Potency [1] | Potency [2] | Potency [18] | Potency [4] | Potency [5] | Potency [6] | Potency [7] | Potency [17] | Potency [8] | Potency [9] | Potency [10] | max response [11] 21.1% | Potency [12] | Potency [14]
